Source: PubChem BioAssay
Only some compounds are listed: those with a hit (about 8% of all), similar ones and a draw of the others.
KB-V1 cytotox = qHTS assay for MDR1-selective chemotherapeutics: Primary screen using the drug-selected MDR subline cells KB-V1; KB-V1 MDR cells viability, CellTiter-Glo, 72 h; Potency, µM (titrated, usually from 46.1 µM), usual class: cytotoxic; actives 3.4% (n = 400,000); AID 1347076, 2019; further: nearly all actives have a fitted effect of over 60% in size
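Cytotoxicity toward P-gp-expressing KB-V1 cells was determined as loss of CellTiter-Glo luminescence after 72 h at 37 degrees C. Compounds were tested in quantitative HTS format across a concentration range, with curves fitted to normalized data.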
KB-3-1 tox = qHTS assay for MDR1-selective chemotherapeutics: Primary screen using the parental adenocarcinoma cell KB-3-1; AID 1347075, 2019; Potency, µM (series often up to 46.1 µM), hits mostly cytotoxic; KB-3-1 viability, CellTiter-Glo ATP luminescence, 72 h; actives 1.4% (n = 400,000); further: nearly all actives have a fitted effect of over 60% in size
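Viability of parental KB-3-1 cells, measured by CellTiter-Glo luminescence, followed a 72 h incubation at 37 °C with pinned compounds in phenol-red-free DMEM containing 10% FBS.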
HT1080 IDH1KD tx = qHTS for induction of synthetic lethality in tumor cells producing 2HG: qHTS for the HT-1080-IDH1KD cell line; HT-1080 IDH1 knockdown viability, ATP luminescence, 48 h; Potency, µM (titrated, usually from 46.1 µM), most hits filed as cytotoxic; actives 2% (n = 360,000); AID 686971, 2013
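Cytotoxicity counter-line: IDH1KD HT-1080, 48 h, CellTiter-Glo. Curves classed by r2, magnitude and activity.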
MCF10A rereplic = A quantitative high throughput screen for small molecules that induce DNA re-replication in MCF 10a normal breast cells. MCF 10A DNA re-replication, Hoechst nuclear intensity, 48 h. Potency, µM (highest dose often 46.1 µM), hits mostly activators. actives 2.9% (n = 350,000). AID 624296, 2012; further: nearly all actives have a fitted effect of over 50% in size
SW480 rerep = A quantitative high throughput screen for small molecules that induce DNA re-replication in SW480 colon adenocarcinoma cells; SW480 DNA re-replication, Hoechst DNA content imaging, 48 h; Potency, µM (titrated, usually from 46.1 µM), usual class: activators; actives 1.8% (n = 340,000); AID 624297, 2012; further: nearly all actives have a fitted effect of over 55% in size
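First, 250 cells per well were seeded. Next, compound or vehicle (23 nL) was pinned in, plates sat 48 hr at 37 C. Finally Hoechst was added for 40 min before fluorescence scanning.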
HT1080-NT tox = qHTS for induction of synthetic lethality in tumor cells producing 2HG: qHTS for the HT-1080-NT fibrosarcoma cell line. HT-1080-NT fibrosarcoma viability, CellTiter-Glo ATP luminescence, 48 h. Potency, µM (titrated, usually from 46.1 µM), usual class: cytotoxic. actives 1.6% (n = 360,000);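 further: NT is the 2HG producing partner of a matched IDH1 knockdown line; nearly all actives have a fitted effect of over 55% in size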
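HT-1080-NT; 750 cells/well; 5% FBS RPMI; 48 h compound, 37 degrees C; CellTiter-Glo luminescence; curve fitting and curve-class assignment.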
Hits are given with their value; . = inactive; ? = inconclusive; / = no result shown; ! = a repeat was not active; [ ] = remark or other dose. The call rests on the fitted dose curve; in most records, active means well fitted curve in the direction sought with a large enough effect; inconclusive means small, poorly fitted or top-dose-only effect, or another doubt; inactive means no such curve, though single readings can be large; an effect the other way counts as inactive or inconclusive.

SMILES | KB-V1 cytotox | KB-3-1 tox | HT1080 IDH1KD tx | MCF10A rereplic | SW480 rerep | HT1080-NT tox
Cc1ccc2c(c1)C(=O)N1[C@H]3c4cc(Cl)ccc4OC[C@@H]3[C@H](c3ccccc3)[C@]1(C)C(=O)N2 | . | ? | ? | 10µM | ? | .
COC(=O)c1scc(C#N)c1N/N=C(\C#N)S(=O)(=O)c1ccc(Cl)cc1 | 8.2µM | ? | ? | 13µM | . | ?
O=C(Nc1ncc(Cc2cccc([N+](=O)[O-])c2)s1)c1ccco1 | . | 5.8µM | 4.6µM | ? | . | ?
CC(C)c1ccc2[nH]c(O)c(N=NC(=S)NCCc3ccccc3)c2c1 | . | ? | ? | ? | . | ?
COc1cc(-c2cc(C(=O)Nc3ccc(O)cc3)c3ccccc3n2)cc(OC)c1OC | . | . | ? | . | . | ?
CCOc1cc(/C=C\c2[nH]c(=O)[nH]c(=O)c2[N+](=O)[O-])ccc1OC(C)CC (centres undefined) | . | . | ? | ? | 23µM | 10µM
Cc1cccc(CCNC(=O)c2cc3c(s2)-c2c(C)cccc2OC3)c1 | . | . | / | / | / | /
O=C(NCCN1CCC(n2c(=O)[nH]c3ccccc32)CC1)c1ccc(C(F)(F)F)cc1C(F)(F)F | 11.6µM | ? | . | / | / | .
CC1CCCN(C(=O)c2ccc3ncsc3c2)C1 (centres undefined) | . | . | . | . | 3.7µM | .
COC(=O)c1ccc(CNC(=O)c2ccc3c(c2)OCCO3)cc1 | . | . | . | . | . | .
COc1ccccc1N(CC(=O)NCCSCc1ccccc1)S(C)(=O)=O | . | . | . | . | . | .
Cc1ccc(/C=C2/Sc3ccccc3N(CC(=O)NCCCOC(C)C)C2=O)cc1 | 23µM | . | . | ? | . | .
COc1cc(-c2noc(C)c2C#Cc2ccsc2)cc(OC)c1OC | 3.26µM! | ? | 0.517µM | ? | ? | ?
O=C(Cc1cccs1)Nc1nnc(CCc2ccccc2)s1 | 18.4µM | . | . | . | . | .
COc1cc2ccc(=O)oc2c(O[C@@H]2O[C@H](CO)[C@@H](O)[C@H](O)[C@H]2O)c1O | . | . | . | 16µM | 8.2µM! | .
COc1ccccc1NS(=O)(=O)c1cccc(NC(=O)c2ccc3ccccc3n2)c1 | 2.6µM | ? | . | . | . | .
CCCn1c2c(c(O)c(C(=O)Nc3ccccc3)c1=O)CCCC2 | 14.6µM | . | . | . | . | .
Cc1ccc2nc(N(CCCN(C)C)C(=O)CS(=O)(=O)c3ccccc3)sc2c1 | . | . | . | . | . | .
COCCNC(=O)c1cnn2c(C(F)F)cc(-c3ccccc3)nc12 | . | . | . | ? | 14.6µM | .
Cc1oc(-c2ccccc2F)nc1CS(=O)(=O)CC(=O)N1CCCCCC1 | . | . | . | . | . | .
CCCn1nc(C(=O)Nc2ccc3c(c2)OCCO3)c2ccccc2c1=O | 16µM | . | . | . | . | .
Cc1ccccc1NC(=S)N/N=C1\CC(C)(C)Oc2ccc(O)cc21 | . | ? | . | . | . | .
COCCn1c(C)cc(C(=O)COC(=O)c2[nH]c(C)c(C(C)=O)c2C)c1C | 4.11µM | ? | ? | . | . | .
COc1ccc(-c2noc(CNS(=O)(=O)c3ccc(NC(C)=O)cc3)n2)cc1 | . | . | . | . | . | .
O=C(NCCNC(=O)c1ccco1)c1ccco1 | . | . | . | . | ? | .
SMILES | KB-V1 cytotox | KB-3-1 tox | HT1080 IDH1KD tx | MCF10A rereplic | SW480 rerep | HT1080-NT tox
CN(C)CCCNc1oc(/C=C/c2cccs2)nc1S(=O)(=O)c1ccccc1 | . | . | . | ? | 11.6µM | .
CN(CC(=O)Nc1cccc(F)c1)C(=O)c1cc(=O)[nH]c2ccccc12 | . | . | . | . | . | .
CC(CC(=O)Nc1ccc(S(=O)(=O)N2CCOCC2)cc1)c1ccccc1 (centres undefined) | . | . | . | . | . | .
CCCn1c(=O)c2ccccc2n2c(SCC(=O)N3CCc4ccccc4C3)nnc12 | 2.9µM | . | . | . | . | .
O=c1c(Cl)c(NCC2CCCO2)cnn1C12CC3CC(CC(C3)C1)C2 (centres undefined) | . | . | . | . | . | .
CCCc1c(-c2ccc(F)cc2F)ncn1Cc1ccccc1OC | ? | ? | ? | / | / | 18µM
CCSc1nnc(NC(=O)c2cccc(OCc3c(C)noc3C)c2)s1 | . | . | . | ? | . | .
COC(=O)C(CCSC)NS(=O)(=O)c1ccc(Cl)cc1 (centres undefined) | ? | . | . | . | . | .
Cc1[nH]n(-c2ccccc2)c(=O)c1/C=N/N(C)c1ccccc1 | 15µM | . | . | . | ? | .
CCOC(=O)N1CCN(C(=O)CSCC(=O)Nc2nc(-c3ccccc3)cs2)CC1 | 16µM | . | . | . | . | .
O=C(NC1CCCC1)C(c1ccncc1)N(Cc1ccco1)C(=O)c1ccc(-c2ccccc2)[nH]1 (centres undefined) | 20.6µM | ? | 14.6µM | ? | ? | ?
COc1ccccc1C(=O)NCCn1cc(SCC(=O)Nc2cc(C)on2)c2ccccc21 | 8.2µM | . | . | ? | . | .
O=C(CN1CCN(S(=O)(=O)c2ccc(Cl)c(C(F)(F)F)c2)CC1)NC(=O)NC1CCCCC1 | . | . | . | . | . | .
CC(=O)N1CCN(c2ccc(NC(=O)c3ccc4c(c3)OCO4)cc2)CC1 | . | . | . | . | . | .
COc1ccc(CC2C(=O)NC(C)C(=O)N(C)C3Cc4ccc(cc4)Oc4cc(ccc4O)CC(C(=O)NC(C)C(=O)NC(C)C(=O)N2C)N(C)C3=O)cc1 (centres undefined) | . | 0.23µM | 0.16µM | ? | 4.6µM | 0.33µM
C/C(=N\N=C\c1ccc(N(C)C)cc1)c1cccc([N+](=O)[O-])c1 | . | . | . | . | . | .
O=C(Oc1ccccc1OC(=O)N1CCOCC1)N1CCOCC1 | . | . | . | . | . | .
O=C(COc1ccc2ccccc2c1Br)NC(=S)Nc1cccc(CO)c1 | . | . | ? | ? | 2.91µM | ?
COc1cc(NC(=O)C23CC4CC(C2)CC(n2cnc([N+](=O)[O-])n2)(C4)C3)cc(OC)c1 | 20.6µM | ? | . | . | ? | .
Cc1cc(Cl)ccc1C(O)c1ncc(-c2ccc(F)cc2)[nH]1 (centres undefined) | . | . | 21µM | / | / | ?
